KCNH2 3.1 inh – blocks the human KCNH2 3.1 channel isoform; activity change, % (tested at about 1.8 µM); 0.95% of 340,000 active; U2OS KCNH2 3.1, thallium flux FluxOr; stronger effect = lower value;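 active = maximum activity change below -70%; inconclusive = maximum activity change from -70% to -50%; inactive = maximum activity change above -50%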;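 note: thallium influx rate constant from kinetic fluorescence after stimulation buffer; % is set by controls: 0 for no effect and ±100 for the full control effect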
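Channel expression came from 3.1 mutant virus (1.77 x 10^8 /mL) applied to suspended U2OS cells for 4 h. Flux was tracked with FluxOr dye plus Red40 quencher, and kinetic rate constants normalized to controls.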
hERG WT inh – blocks the wildtype human KCNH2 potassium channel. Q12809. U2OS, BacMam KCNH2, thallium flux FluxOr; stronger effect = lower value. activity change, % at 1.84 µM. 0.37% of 340,000 active. AID 720551;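 active = maximum activity change below -70%; inconclusive = maximum activity change between -70% and -50%; inactive = maximum activity change above -50%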; note: % is set by controls: 0 for no effect and ±100 for the full control effect
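U2OS cells transduced with wild-type KCNH2 virus are loaded with FluxOr dye for 45 min, and thallium flux is measured in kinetic reads before and after stimulation buffer. Rate constants are normalized to DMSO controls.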
Apoferritin bind – candidate novel general anesthetic via apoferritin binding; Potency, µM (titrated, usually from 77.5 µM), inactives show top-dose activity change, negative = displacement, hits mostly inhibitors; P02791; apoferritin/1-aminoanthracene competitive binding, fluorescence; 0.074% of 350,000 active; note: potency is the fitted concentration of half-maximal effect; % is set by controls: 0 for no effect and ±100 for the full control effect; nearly all actives have a fitted effect of over 20% in size
Target sequence (P02791 2-175 limits assumed): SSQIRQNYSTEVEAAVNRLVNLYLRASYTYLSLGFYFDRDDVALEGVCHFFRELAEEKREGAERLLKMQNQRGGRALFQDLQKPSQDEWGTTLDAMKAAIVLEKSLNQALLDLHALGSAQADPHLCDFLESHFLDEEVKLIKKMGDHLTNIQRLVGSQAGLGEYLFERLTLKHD
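Concentration-response curves derived by four-parameter Hill fitting of normalized fluorescence, where compounds displaced 1-AMA from 10 uM horse apoferritin following a brief 10 min room-temperature incubation; propofol titration acted as positive control.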
S-ASM inh – human S-ASM enzyme inhibition; P17405; placental ASM, HMU-PC fluorogenic substrate, 60 min; 0.006% of 340,000 active; Potency, µM (doses to about 57.5 µM), inactives show at the top dose activity change, negative = inhibition, hits mostly inhibitors; note: potency is the fitted concentration of half-maximal effect
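Human placenta-derived ASM enzyme was preincubated with compound for 10 minutes at room temperature, then given fluorogenic substrate HMU-PC0 (9 uM final) for 60 minutes at 37 °C; a pH 10 stop preceded fluorescence reading at Ex 386/Em 447 nm.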
mIDH1 inhibitor – human IDH1 R132H inhibition. O75874. 0.093% of 390,000 active. Potency, µM (top dose mostly 76.6 µM), for inactives: at the top dose activity change, negative = inhibition, most hits filed as inhibitors. IDH1-R132H enzyme, NADPH consumption, diaphorase/resazurin fluorescence; note: potency is the fitted concentration of half-maximal effect; % is set by controls: 0 for no effect and ±100 for the full control effect; nearly all actives have a fitted effect of over 65% in size
Target sequence (O75874 whole entry R132H, stated change not applied): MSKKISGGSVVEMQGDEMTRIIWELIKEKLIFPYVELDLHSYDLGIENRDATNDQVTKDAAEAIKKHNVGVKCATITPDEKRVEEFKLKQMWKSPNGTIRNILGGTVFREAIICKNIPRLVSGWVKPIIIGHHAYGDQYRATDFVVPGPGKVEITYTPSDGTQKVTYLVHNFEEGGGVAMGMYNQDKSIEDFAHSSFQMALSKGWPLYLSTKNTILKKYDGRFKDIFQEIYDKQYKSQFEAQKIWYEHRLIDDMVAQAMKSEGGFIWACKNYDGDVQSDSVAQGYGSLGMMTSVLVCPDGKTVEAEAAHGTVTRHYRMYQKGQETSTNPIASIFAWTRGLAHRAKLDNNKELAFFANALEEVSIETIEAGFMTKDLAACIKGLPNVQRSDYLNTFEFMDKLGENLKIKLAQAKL
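IDH1-R132H (0.5 ug/mL) preincubated 30 min with compound, then NADPH (0.016 mM) and alpha-KG (2 mM) added; 80 min at RT, pH 7.5. Remaining NADPH coupled via diaphorase/resazurin to fluorescence (540/590 nm); concentration-response curves normalized to no-enzyme control.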
The depositor's hits bear a star; ? = inconclusive; . = not tested or not shown; [ ] = remark or other dose. This is a sample that favours compounds with a hit; in the whole collection about 1.2% have one here. Unless noted, calls come from the whole dose curve; as a rule, active = well fitted inhibition curve with a large enough effect; inconclusive = small, poorly fitted or top-dose-only effect; inactive = no such curve, though single readings can be large or run the other way.

SMILES | KCNH2 3.1 inh | hERG WT inh | Apoferritin bind | S-ASM inh | mIDH1 inhibitor
CCc1ccc2nc(N(CCCN(C)C)C(=O)c3ccc(C(=O)c4ccccc4)cc3)sc2c1 | -88.9* | 0.3 | ? | -14.9% | 8.5%
OCC1(CCc2ccccc2)CCCN(C/C=C/c2ccccc2)C1 (centres undefined) | ? | -12.4 | ? | -0.5% | -0.2%
CC1CCc2nc3ncn(Cc4cccc(F)c4)c(=O)c3cc2C1 (centres undefined) | . | . | -11.2% | . | 10.0%
Cc1cc(C)nc(NC(=NCCc2c[nH]c3ccccc23)NC(=O)C(C)(C)C)n1 | -88.0* | 8.7 | 0.1% | 3.1% | 2.4%
CC1CCN(C(=O)CCCC(=O)N2CCC(C)CC2)CC1 | 19.6 | -70.8* | -5.9% | 4.3% | -1.5%
CCN1CCN(CC(=O)Nc2ccc(N(C)C)cc2)CC1 | -5.7 | -3.8 | -1.5% | 7.3% | 0.0%
CCOC(=O)c1c(C)oc(NC(=O)COc2ccc(Cl)cc2C)c1C#N | -75.0* | -2.2 | -14.6% | -17.0% | -2.4%
COc1ccc(OC)c(C(=O)NC(CC(N)=O)c2ccc(NC(C)C)c([N+](=O)[O-])c2)c1 (centres undefined) | 24.3 | 6.1 | -19.0% | -0.9% | 1.7%
COc1ccc(NC(=O)CN2CCc3ccccc3C2)c(OC)c1 | 0.3 | -246.6* | -21.3% | 5.2% | 3.7%
CCOC(=O)c1nn(-c2ccccc2)c(=O)cc1SC(C)C | -72.0* | -35.3 | -19.5% | 0.9% | 0.0%
CC(NC(=O)C1CCN(C(=O)N2CCOc3ccccc32)CC1)c1ccccc1 (centres undefined) | . | . | 15.8µM* | . | -5.5%
Cc1ccc2c(c1)c1c(c(=O)n(-c3ccccc3)c(=O)n1Cc1ccccc1C)n2C | . | . | 6.4% | . | -9.4%
COc1ccc(CNC(=O)C(=O)NCC(c2cccs2)S(=O)(=O)c2cccs2)cc1 (centres undefined) | . | . | -10.1% | . | 69.3%
COCCCNCCC(CCC(C)C)c1ccc2c(c1)OCO2 (centres undefined) | ? | ? | -10.1% | -4.3% | 6.5%
CCCCOC(=O)CSC1=C(C#N)C(c2ccccc2OCC)C(C#N)C(=O)N1 (centres undefined) | -4.8 | -12.6 | -18.6% | 8.6% | ?
COc1ccc(C(C(=O)NC2CCCCC2)N(C(=O)Cc2c[nH]c3ccccc23)c2ccccc2C)cc1OC (centres undefined) | -13.4 | -16.3 | -5.1% | -3.7% | -0.8%
COc1ccc(CNC(=O)CCC2N=C3c4ccccc4N=C(SCc4cccc(F)c4)N3C2=O)cc1 (centres undefined) | . | . | ? | . | 11.5%
COc1ccc(Nc2oc(-c3ccc(COc4cccc(C)c4)o3)nc2C#N)cc1 | . | . | 208.5% | . | 2.0%
CCOc1ccc(CN2CCN(Cc3cccn3-c3nccs3)CC2CCO)cc1 (centres undefined) | -113.5* | -134.0* | 3.7% | -0.5% | -7.5%
O=C(c1cc(Sc2cccc(Cl)c2)nc2ccccc12)N1CCN(c2ccccn2)CC1 | -6.3 | 1.5 | -15.3% | -2.0% | -4.8%
Cc1nn(Cc2ccc([N+](=O)[O-])cc2)c(=O)n1-c1ccc(Cl)cc1 | -77.6* | 3.4 | -10.3% | -4.1% | 7.5%
COc1ccc(NC(=O)CCn2cccc2)cc1 | -78.5* | -9.2 | -22.8% | 6.6% | -1.8%
Cc1ccc(-n2ncc3c(NCc4cccnc4)ncnc32)cc1C | -6.6 | 5.4 | 4.3% | -2.0% | 11.8%
CCn1c(N2CCN(Cc3ccc([N+](=O)[O-])cc3)CC2)nc2ccccc21 | -94.1* | -86.8* | -9.2% | -0.5% | -2.0%
O=C(Nc1ccc(F)cc1F)N1CCCN(c2ccc([N+](=O)[O-])cn2)CC1 | -1.3 | -2.6 | -13.0% | -2.4% | 3.7%
SMILES | KCNH2 3.1 inh | hERG WT inh | Apoferritin bind | S-ASM inh | mIDH1 inhibitor
Cc1ccc(N(C(=O)CNC(=O)c2ccco2)C(C(=O)NC2CCCC2)c2cccnc2)cc1C (centres undefined) | 3.4 | -188.9* | -8.7% | 5.4% | 0.1%
CC(=O)Nc1ccc(N(C(=O)CNC(=O)c2ccco2)C(C(=O)NC2CCCC2)c2ccco2)cc1 (centres undefined) | 6.4 | -22.7 | -11.1% | 1.3% | -0.7%
O=C(NCCCn1ccnc1)c1cn(-c2ccccc2)nc1-c1ccc(F)cc1 | -11.3 | 33.8 | -20.7% | 4.6% | 4.2%
CCN(Cc1ccccc1)C(=O)CN1C(=O)NC(CC)(c2ccc(F)cc2)C1=O (centres undefined) | -2.9 | -83.0* | -2.8% | -2.2% | 0.5%
COc1ccc(-c2noc(CSc3nnc(-c4ccncc4)n3-c3ccc(C)c(C)c3)n2)cc1 | . | . | ? | . | 10.9%
Cc1ccc(S(=O)(=O)CNC(=S)c2ccc3ccccc3c2)cc1 | 3.9 | -0.2 | 25.1µM* | ? | -3.8%
CCOCCCNC(=O)c1ccc(OC)c(OC2CCN(C(C)C)CC2)c1 | 4.3 | -12.9 | -5.1% | -1.4% | -8.9%
O=C(CN1CCN(Cc2ccc3c(c2)OCO3)CC1)Nc1ccc(F)cc1 | -84.1* | -14.5 | -7.8% | 2.6% | 6.1%
Cc1ccc(C(c2nnnn2Cc2ccccc2)N2CCN(Cc3ccccc3)CC2)cc1 (centres undefined) | ? | -77.4* | 4.7% | -1.0% | 3.0%
Cc1ccc(CNC(=O)CCCN2C(=O)CCn3nc(-c4cn(C)c5ccccc45)cc32)cc1 | . | . | -10.0% | . | -3.4%
Cc1ccc(C)c(N2CCN(S(=O)(=O)c3ccc4c(c3)CCN4C(=O)CCC(=O)O)CC2)c1 | -4.2 | 5.0 | -0.9% | -3.3% | -9.1%
Cc1ccc2c(CN3CCN(S(=O)(=O)/C=C/c4ccccc4)CC3)cc(=O)oc2c1 | -88.5* | -32.2 | -5.2% | -5.7% | 5.3%
O=C(CSc1nc2c([nH]c3ccccc32)c(=O)n1-c1ccccc1)N1CCCc2ccccc21 | . | . | 1.8% | . | -2.2%
CC(C)(C)c1ccc(NC(=O)N2CCN(c3ccc([N+](=O)[O-])cn3)CC2)cc1 | -103.4* | 3.2 | -14.8% | -11.1% | 1.4%
Cc1cccc(-n2ncc3c(NCc4cccnc4)ncnc32)c1 | -102.0* | -12.6 | -13.9% | -3.5% | -7.1%
CC1CCN(S(=O)(=O)c2ccc3c(c2)c(=O)c(C(=O)NC(C)c2ccccc2)cn3C)CC1 (centres undefined) | . | . | ? | . | -16.4%
Cc1cccc2sc(N(CCN(C)C)C(=O)c3ccc4c(c3)OCCO4)nc12 | . | . | 51.8% | . | 21.9%
CC1CC(C)CN(Cc2nc(N)nc(Nc3ccc4ccccc4c3)n2)C1 (centres undefined) | -112.6* | -5.5 | -22.9% | -2.7% | 1.1%
COc1cc2c(cc1OC)C(C)N(CCN1C(=O)c3ccccc3C1=O)CC2 (centres undefined) | 3.0 | 1.6 | 3.6% | 5.4% | -7.7%
O=C(Cn1[nH]c(=O)c2ccccc2c1=O)NNC(=O)c1ccccc1 | 18.3 | -269.8* | -4.8% | 7.9% | 2.1%
COc1cccc(CNC(=O)c2nn(-c3ccc(C)cc3)c(=O)c3c2c2ccccc2n3C)c1 | . | . | -3.4% | . | -2.8%
COC(=O)COc1ccc2c(-c3ccc(OC)cc3)cc(=O)oc2c1 | -79.3* | ? | -12.3% | -10.4% | -4.2%
